Assay results from ChEMBL document CHEMBL2218924, “A broad activity screen in support of a chemogenomic map for kinase signalling research and drug discovery” (Biochem J, 2013).

Columns and labels:
[1] = target: Tyrosine-protein kinase SYK (Homo sapiens) (UniProt P43405); settings: at 10 µM
[2] = target: T1, Mitogen-activated protein kinase kinase kinase 7 (Homo sapiens) (UniProt O43318); settings: at 1 µM
T1 sequence (whole entry): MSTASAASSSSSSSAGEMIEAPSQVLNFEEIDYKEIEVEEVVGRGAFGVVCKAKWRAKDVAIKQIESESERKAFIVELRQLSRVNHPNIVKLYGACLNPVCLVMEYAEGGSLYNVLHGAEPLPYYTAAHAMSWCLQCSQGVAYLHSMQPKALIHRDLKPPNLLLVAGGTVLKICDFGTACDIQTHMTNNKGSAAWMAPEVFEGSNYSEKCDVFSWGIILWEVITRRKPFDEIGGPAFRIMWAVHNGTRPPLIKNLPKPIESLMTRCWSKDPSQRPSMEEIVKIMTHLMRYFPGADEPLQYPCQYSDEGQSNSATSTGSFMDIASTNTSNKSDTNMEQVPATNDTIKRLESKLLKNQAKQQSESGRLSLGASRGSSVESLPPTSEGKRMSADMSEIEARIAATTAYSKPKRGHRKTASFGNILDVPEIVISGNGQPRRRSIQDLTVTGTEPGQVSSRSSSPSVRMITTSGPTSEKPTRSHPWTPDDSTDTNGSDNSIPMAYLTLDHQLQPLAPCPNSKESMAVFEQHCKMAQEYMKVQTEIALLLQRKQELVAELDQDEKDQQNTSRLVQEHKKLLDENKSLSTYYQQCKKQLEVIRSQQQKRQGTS

[3] = target: T1, Mitogen-activated protein kinase kinase kinase 7 (Homo sapiens); settings: at 10 µM
[4] = target: T2, Serine/threonine-protein kinase TAO1 (Homo sapiens) (UniProt Q7L7X3); settings: at 1 µM
T2 sequence (whole entry): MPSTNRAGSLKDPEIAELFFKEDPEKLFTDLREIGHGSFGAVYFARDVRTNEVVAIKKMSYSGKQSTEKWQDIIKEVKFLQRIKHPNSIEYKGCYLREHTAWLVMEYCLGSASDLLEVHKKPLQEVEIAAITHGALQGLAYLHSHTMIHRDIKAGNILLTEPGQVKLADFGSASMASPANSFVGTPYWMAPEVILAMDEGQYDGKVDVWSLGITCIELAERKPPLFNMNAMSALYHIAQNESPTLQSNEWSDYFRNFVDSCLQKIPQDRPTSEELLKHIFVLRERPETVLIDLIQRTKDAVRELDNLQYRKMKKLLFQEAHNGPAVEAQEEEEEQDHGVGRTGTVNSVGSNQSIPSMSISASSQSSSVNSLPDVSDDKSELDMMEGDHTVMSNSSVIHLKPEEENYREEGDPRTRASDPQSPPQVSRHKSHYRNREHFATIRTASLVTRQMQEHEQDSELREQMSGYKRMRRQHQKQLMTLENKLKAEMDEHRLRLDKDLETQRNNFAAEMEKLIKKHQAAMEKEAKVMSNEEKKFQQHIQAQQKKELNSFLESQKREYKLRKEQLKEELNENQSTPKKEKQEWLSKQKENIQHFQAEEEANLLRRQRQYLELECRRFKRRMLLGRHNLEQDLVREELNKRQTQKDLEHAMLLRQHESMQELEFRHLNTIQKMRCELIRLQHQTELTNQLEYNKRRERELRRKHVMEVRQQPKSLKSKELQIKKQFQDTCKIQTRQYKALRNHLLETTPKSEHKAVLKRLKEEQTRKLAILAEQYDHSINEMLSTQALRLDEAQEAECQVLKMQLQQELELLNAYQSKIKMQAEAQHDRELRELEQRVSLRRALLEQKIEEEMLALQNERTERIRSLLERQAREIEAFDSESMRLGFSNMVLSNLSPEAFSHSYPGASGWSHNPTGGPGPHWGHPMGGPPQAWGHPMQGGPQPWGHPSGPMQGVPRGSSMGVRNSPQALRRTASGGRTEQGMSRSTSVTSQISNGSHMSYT

[5] = target: T2, Serine/threonine-protein kinase TAO1 (Homo sapiens); settings: at 10 µM
[6] = target: T3, Serine/threonine-protein kinase TAO2 (Homo sapiens) (UniProt Q9UL54); settings: at 1 µM
T3 sequence (whole entry): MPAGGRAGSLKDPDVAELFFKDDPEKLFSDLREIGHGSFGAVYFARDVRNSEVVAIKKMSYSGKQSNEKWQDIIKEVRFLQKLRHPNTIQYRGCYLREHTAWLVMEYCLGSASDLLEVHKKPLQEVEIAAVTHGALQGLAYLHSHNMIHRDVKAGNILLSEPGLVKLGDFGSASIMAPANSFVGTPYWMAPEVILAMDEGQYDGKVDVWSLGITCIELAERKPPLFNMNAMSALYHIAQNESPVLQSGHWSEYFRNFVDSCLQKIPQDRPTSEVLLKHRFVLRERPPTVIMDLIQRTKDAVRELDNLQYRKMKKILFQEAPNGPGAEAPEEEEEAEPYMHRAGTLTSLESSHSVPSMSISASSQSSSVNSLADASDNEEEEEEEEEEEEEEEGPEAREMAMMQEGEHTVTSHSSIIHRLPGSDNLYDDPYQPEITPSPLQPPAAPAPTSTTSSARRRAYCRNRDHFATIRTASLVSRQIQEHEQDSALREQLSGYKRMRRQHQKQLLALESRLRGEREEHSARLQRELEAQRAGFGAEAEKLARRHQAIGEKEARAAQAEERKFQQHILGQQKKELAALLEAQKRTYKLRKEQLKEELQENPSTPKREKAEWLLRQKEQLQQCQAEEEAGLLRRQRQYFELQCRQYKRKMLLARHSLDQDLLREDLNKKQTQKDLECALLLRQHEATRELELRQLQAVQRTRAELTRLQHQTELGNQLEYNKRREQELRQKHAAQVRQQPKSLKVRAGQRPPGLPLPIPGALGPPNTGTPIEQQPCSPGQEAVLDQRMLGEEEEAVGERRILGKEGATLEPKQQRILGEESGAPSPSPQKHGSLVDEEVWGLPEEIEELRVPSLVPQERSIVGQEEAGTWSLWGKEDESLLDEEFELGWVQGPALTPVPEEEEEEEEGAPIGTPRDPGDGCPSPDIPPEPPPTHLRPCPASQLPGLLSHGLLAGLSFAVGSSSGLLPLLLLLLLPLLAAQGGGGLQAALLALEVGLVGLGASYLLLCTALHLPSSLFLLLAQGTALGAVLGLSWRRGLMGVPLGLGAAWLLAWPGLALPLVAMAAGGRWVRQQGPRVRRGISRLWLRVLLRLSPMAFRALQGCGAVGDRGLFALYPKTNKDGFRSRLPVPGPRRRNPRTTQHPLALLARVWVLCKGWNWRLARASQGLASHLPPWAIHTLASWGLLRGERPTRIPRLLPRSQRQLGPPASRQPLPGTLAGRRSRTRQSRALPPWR

[7] = target: T3, Serine/threonine-protein kinase TAO2 (Homo sapiens); settings: at 10 µM
[8] = target: T4, Serine/threonine-protein kinase TAO3 (Homo sapiens) (UniProt Q9H2K8); settings: at 1 µM
T4 sequence (whole entry): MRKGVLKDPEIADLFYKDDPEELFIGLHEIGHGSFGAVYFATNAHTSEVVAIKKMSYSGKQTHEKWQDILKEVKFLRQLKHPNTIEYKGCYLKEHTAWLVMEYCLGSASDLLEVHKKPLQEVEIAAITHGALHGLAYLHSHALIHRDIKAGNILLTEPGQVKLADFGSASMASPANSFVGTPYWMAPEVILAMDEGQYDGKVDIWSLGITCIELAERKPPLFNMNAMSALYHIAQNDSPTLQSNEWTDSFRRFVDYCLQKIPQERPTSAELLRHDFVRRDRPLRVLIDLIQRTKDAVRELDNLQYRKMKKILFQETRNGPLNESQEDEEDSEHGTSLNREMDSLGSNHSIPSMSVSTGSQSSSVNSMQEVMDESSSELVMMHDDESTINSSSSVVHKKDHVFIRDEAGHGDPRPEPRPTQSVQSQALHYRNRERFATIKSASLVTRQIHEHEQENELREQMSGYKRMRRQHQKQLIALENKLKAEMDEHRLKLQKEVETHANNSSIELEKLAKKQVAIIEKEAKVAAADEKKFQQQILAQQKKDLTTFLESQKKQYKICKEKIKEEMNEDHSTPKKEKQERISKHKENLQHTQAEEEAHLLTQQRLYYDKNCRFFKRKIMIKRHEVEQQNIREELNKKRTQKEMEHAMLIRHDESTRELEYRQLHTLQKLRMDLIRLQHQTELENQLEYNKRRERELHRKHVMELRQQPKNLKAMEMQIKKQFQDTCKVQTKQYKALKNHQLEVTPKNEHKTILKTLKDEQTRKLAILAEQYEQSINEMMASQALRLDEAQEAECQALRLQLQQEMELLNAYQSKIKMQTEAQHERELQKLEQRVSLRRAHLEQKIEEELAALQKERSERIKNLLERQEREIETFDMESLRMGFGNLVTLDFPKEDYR

[9] = target: T4, Serine/threonine-protein kinase TAO3 (Homo sapiens); settings: at 10 µM
[10] = target: T5, Serine/threonine-protein kinase TBK1 (Homo sapiens) (UniProt Q9UHD2); settings: at 1 µM
T5 sequence (whole entry): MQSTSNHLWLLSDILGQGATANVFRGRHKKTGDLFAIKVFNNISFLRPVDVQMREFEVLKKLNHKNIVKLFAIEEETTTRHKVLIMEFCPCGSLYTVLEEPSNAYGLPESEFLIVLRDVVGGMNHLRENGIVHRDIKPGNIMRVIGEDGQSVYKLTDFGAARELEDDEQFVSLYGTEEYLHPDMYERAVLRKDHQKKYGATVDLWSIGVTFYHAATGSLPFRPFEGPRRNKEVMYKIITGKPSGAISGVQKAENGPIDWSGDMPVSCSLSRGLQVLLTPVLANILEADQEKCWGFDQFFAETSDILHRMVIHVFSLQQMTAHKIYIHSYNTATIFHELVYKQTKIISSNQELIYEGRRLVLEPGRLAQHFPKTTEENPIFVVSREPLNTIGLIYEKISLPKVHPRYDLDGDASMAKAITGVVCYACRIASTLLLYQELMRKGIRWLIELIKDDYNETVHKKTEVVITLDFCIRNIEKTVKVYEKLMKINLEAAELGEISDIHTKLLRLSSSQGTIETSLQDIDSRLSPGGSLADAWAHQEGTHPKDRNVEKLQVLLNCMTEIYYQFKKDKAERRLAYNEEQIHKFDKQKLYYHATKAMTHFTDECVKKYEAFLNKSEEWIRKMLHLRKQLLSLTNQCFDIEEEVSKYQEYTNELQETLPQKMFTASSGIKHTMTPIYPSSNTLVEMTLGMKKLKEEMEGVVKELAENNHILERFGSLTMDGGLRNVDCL

SMILES | residual activity [1] | residual activity [2] | residual activity [3] | residual activity [4] | residual activity [5] | residual activity [6] | residual activity [7] | residual activity [8] | residual activity [9] | residual activity [10]
O=C1NC(=O)c2c1c1c3ccccc3[nH]c1c1[nH]c3cc(Br)ccc3c21 | 79% | 94% | 84% | 92% | 92% | 103% | 92% | 93% | 94% | 75%
CC#CC(=O)Nc1cc2c(Nc3ccc(F)c(Cl)c3)ncnc2cn1 | 87% | 91% | 96% | 104% | 89% | 97% | 80% | 96% | 95% | 78%
Oc1ccc(Nc2nc(-c3ccc(Cl)cc3)cs2)cc1 | 114% | 112% | 98% | 106% | 85% | 118% | 89% | 99% | 95% | 114%
CC[n+]1c(/C=C/N(C)c2ccccc2)n(-c2ccccc2)c2ccc(-c3nc4ccccc4s3)cc21 | 46% | 100% | 102% | 93% | 78% | 100% | 60% | 95% | 62% | 104%
COc1ccc(S(=O)(=O)N(CCO)c2ccccc2CN(C)C/C=C/c2ccc(Cl)cc2)cc1 | 69% | 93% | 82% | 97% | 83% | 105% | 88% | 86% | 84% | 73%
CO[C@H]1[C@@H](OC)C[C@H](C)[C@@H](OC)C2=CC(=O)C=C(NC(=O)/C(C)=C/C=C/[C@H](OC)[C@@H](OC(N)=O)/C(C)=C/[C@@H]1C)C2=O | 87% | 96% | 94% | 98% | 89% | 99% | 93% | 107% | 95% | 77%
O=C(Nc1cccc(Nc2cc(Nc3cccc(C(F)(F)F)c3)ncn2)c1)C1CC1 | 105% | 95% | 95% | 100% | 73% | 94% | 80% | 100% | 96% | 89%
CCOc1cc2ncnc(Nc3cccc(Br)c3)c2cc1OCC | 58% | 95% | 83% | 86% | 73% | 101% | 84% | 100% | 81% | 70%
Cc1ccc(S(=O)(=O)/C=C/C#N)cc1 | 109% | 96% | 88% | 94% | 87% | 88% | 109% | 92% | 98% | 87%
CC(C)n1cnc2c(NCc3ccccc3)nc(NCCCO)nc21 | 105% | 96% | 92% | 87% | 81% | 100% | 101% | 97% | 88% | 79%
O=C1Nc2cc(Br)ccc2/C1=C1/Nc2ccccc2/C1=N\O | 37% | 89% | 81% | 68% | 58% | 75% | 91% | 68% | 82% | 8%
O=C1NC(=O)/C(=C\c2ccc3nccnc3c2)S1 | 92% | 94% | 93% | 71% | 14% | 99% | 44% | 72% | 16% | 56%
NC(=O)c1ccc2[nH]c(-c3ccc(Oc4ccc(Cl)cc4)cc3)nc2c1 | 96% | 92% | 81% | 89% | 72% | 88% | 99% | 98% | 79% | 67%
CCN(CC)C(=O)c1ccc(Nc2nc(OCC3CCCCC3)c3nc[nH]c3n2)cc1 | 13% | 47% | 7% | 52% | 10% | 51% | 6% | 70% | 16% | 15%
Cn1cc(/C=C2\C(=O)Nc3ccc(S(N)(=O)=O)cc32)c2ccccc21 | 28% | 92% | 77% | 74% | 37% | 100% | 88% | 74% | 66% | 8%
N#CCCc1ccc2c(c1)-c1[nH]c3ccc([N+](=O)[O-])cc3c1CC(=O)N2 | 41% | 57% | 21% | 58% | 24% | 64% | 52% | 56% | 41% | 38%
